Compounds with a hit are over-represented: about 1.1% of the library has one in this group of screens.
GRP78 ERSR act = inducers of ER stress response in human glioma cells; U87-MG GRP78 promoter luciferase reporter, 16 h; Potency, µM, without a hit: top-dose activation, most hits filed as activators; actives 0.02% (n = 420,000); AID 602332; also: series mostly up to about 76 µM; % of control where 0% means no effect; nearly all actives have a fitted effect of over 35% in size
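ERSR induction read as luciferase luminescence (Bright-Glo, 10 min at room temperature) in stably transfected human U87-MG glioma cells exposed to compounds for 16 h, using GRP78 as sensor.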
BCR signal inh = blocks chronic active B-cell receptor signaling. AID 493014. actives 0.05% (n = 340,000). ABC-DLBCL IkBa-CBG/CBR reporter, luminescence ratio, 4 h. Potency, µM (highest dose often 46.1 µM), for the others: at the highest dose activity change, negative = inhibition, most hits filed as inhibitors; active = well fitted inhibition curve with a large enough effect in the signal ratio, with a control signal flat, not every such curve was filed as active; inconclusive = small, poorly fitted or top-dose-only effect, or effect the other way, or a change in a side signal; the % refers to the signal ratio;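 also: plate controls were basal doxycycline-induced cells for no effect and cells given 10 µM MG132 for full effect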
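TMD8 ABC-DLBCL cells carrying doxycycline-inducible green luciferase fused to IkappaBalpha plus unfused red luciferase were exposed to compounds (up to 46 uM) for 4 hrs at 37C. Activity came from the overlap-corrected green/red luminescence ratio.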
ALOX12 inh = ALOX12 (human) lipoxygenase inhibition; P18054; purified 12hLO, xylenol orange hydroperoxide absorbance; Potency, µM (series often up to 108 µM), without a hit: top-dose activity change, negative = inhibition, hits mostly inhibitors; actives 1.1% (n = 580,000); AID 1671190; also: % is scaled to controls: 0 for no effect and ±100 for the full control effect
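Purified human 12hLO at 150 nM in 25 mM Hepes, 0.01% Triton X-100, pH 7.0, preincubated 15 min at room temperature with compound. Reaction started with 40 uM arachidonic acid, 30 min at room temperature. Hydroperoxide measured by Fe-xylenol orange, 573/405 nm absorbance ratio.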
Apoferritin bind = binds horse apoferritin like a general anesthetic; Potency, µM (doses to about 77.5 µM), inactives show at the top dose activity change, negative = displacement, usual class: inhibitors; apoferritin/1-aminoanthracene competitive binding, fluorescence; actives 0.074% (n = 350,000); also: % is scaled to controls: 0 for no effect and ±100 for the full control effect; nearly all actives have a fitted effect of over 20% in size
Target sequence (P02791 2-175 limits assumed): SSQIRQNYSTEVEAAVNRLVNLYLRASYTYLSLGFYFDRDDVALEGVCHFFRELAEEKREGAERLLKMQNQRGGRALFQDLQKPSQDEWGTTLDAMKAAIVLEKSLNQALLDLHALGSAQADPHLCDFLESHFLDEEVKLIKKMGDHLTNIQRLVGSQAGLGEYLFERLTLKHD
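Apoferritin-based anesthetic binding model; compound displacement of fluorescent 1-AMA measured as endpoint fluorescence after 10 minutes at room temperature, scaled to free-ligand and complex controls.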
Numbers without * were called inactive; ? = inconclusive; / = no result shown; ! = a repeat was not active; [ ] = remark or other dose. Unless noted, calls follow the shape of the dose curve; as a rule, active = well fitted curve in the direction sought with a large enough effect; inconclusive = small, poorly fitted or top-dose-only effect, or another doubt; inactive = no such curve, though single readings can be large; an effect the other way counts as inactive or inconclusive. Potency is read from the fitted curve at half-maximal effect.

SMILES	GRP78 ERSR act	BCR signal inh	ALOX12 inh	Apoferritin bind
COc1ccc(C(C)(O)c2nc(-c3ccoc3)cs2)cc1 (configuration not stated)	-1%	/	28µM*	/
COc1ccc(Cl)cc1/C=C1/C(=O)ON=C1C	-2%	3%	32µM*	-3%
NC(=O)C1CCN(C(=O)CCc2nc3sc4c(c3c(=O)[nH]2)CCCC4)CC1	-2%	0%	18µM*!	/
O=C(CSc1nc(-c2ccccc2)cc(=O)[nH]1)Nc1ccc(Cl)c(C(F)(F)F)c1	/	/	0%	/
COc1ccc(C(=O)Nc2cccc3ccc(C)nc23)cc1Cl	/	/	7%	/
CC(C)CNc1nc2c(c(=O)[nH]c(=O)n2C)n1C(C)C	/	/	20%	/
CCOc1cccc(C2C(C(=O)c3ccc(C)o3)=C(O)C(=O)N2c2nnc(C)s2)c1 (configuration not stated)	-6%	/	?	/
CSc1ccc(/C=C/C(=O)c2ccc(O)cc2)cc1	2%	?	?	65%
COc1cccc(-c2nc3cc(NC(=O)c4ccc(C)c([N+](=O)[O-])c4)ccc3o2)c1	/	/	45µM*	/
COc1ccccc1Cc1c(-c2ccc(F)cc2)nc2c(C)cc(Br)cn12	35µM*	/	?	/
COc1ccc(C(C)(O)c2nc(-c3cncnc3)cs2)cc1 (configuration not stated)	-3%	/	-11%	/
O=C1OCC2(CCN(Cc3ccc4c(c3)CCO4)C2)N1Cc1ccccc1 (configuration not stated)	/	/	56µM*	/
Cc1ccc(-c2cc(Nc3ccc(C(=O)N(C)Cc4ccccc4)cc3)ncn2)cc1	/	/	-29%	/
CCOC(=O)c1[nH]c2ccc(F)cc2c1NC(=O)c1cc(OC)c(OC)c(OC)c1	-4%	-17%	-16%	2%
N=C(N)c1ccc(OCc2ccncc2)cc1	/	/	8.9µM*	/
COc1cccc(NC(=S)N/N=C2\CC(C)(C)Oc3ccc(O)cc32)c1	0%	-13%	32µM*	56%
COC(=O)c1cc(Sc2c(Cl)cccc2Cl)ccn1	6%	-6%	40µM*	?
CC1CCc2c(sc(/N=C/c3ccco3)c2C(N)=O)C1 (configuration not stated)	0%	0%	7%	-3%
O=C(CSc1nnc2[nH]c(=O)c(Cc3ccccc3)nn12)Nc1cccc(Cl)c1	/	/	25µM*	/
O=C(NC(c1ccc(Cl)cc1)c1ccsc1)C1CCN(CCOc2ccc(Cl)cc2)CC1 (configuration not stated)	-10%	/	32µM*	/
Cc1ccc(C)c2[nH]c(=O)c(CN(Cc3ccc4c(c3)OCO4)Cc3nnnn3Cc3ccco3)cc12	0%	?	?	-17%
O=C(Cc1ccccc1)N1CCCC(c2nn(-c3ccc(Cl)cc3)c(=O)[nH]2)C1 (configuration not stated)	/	/	32µM*	/
S=C1NC2=C(CCc3ccccc32)C(c2ccccc2)N1 (configuration not stated)	/	/	16µM*	/
N#Cc1cccc(NC(=O)N[C@H]2[C@H](O)[C@@H](N3CCC(Cc4ccccc4)CC3)[C@@H]3OC[C@H]2O3)c1	/	/	45µM*	/
O=C(Cn1cnc2onc(-c3ccc(Cl)cc3)c2c1=O)Nc1ccc(F)cc1	0%	-6%	45µM*	-3%
SMILES	GRP78 ERSR act	BCR signal inh	ALOX12 inh	Apoferritin bind
CCN(CC)C(=O)c1cccc(-c2ccc(OCCn3ccnc3)cc2)c1	/	/	56%	/
CC1(C)CCCC(C)(C#CCN2CCCCC2c2cccnc2)O1 (configuration not stated)	/	/	-6%	/
Nc1nc2c(s1)C(c1ccc(Br)cc1)CC(=O)N2 (configuration not stated)	/	/	27%	/
Cc1ccc(C(=O)Nc2ncn(CC(=O)NCc3ccc(F)cc3)n2)cc1	/	/	30%	/
CCNc1ccc(Br)cc(C(=O)/C=C/c2ccc(Cl)cc2Cl)c1=O	0%	11%	7.1µM*	?
COc1ccc(-c2nnc(SCC(=O)c3ccc(O)cc3O)o2)cc1	4%	?	-8%	-1%
COc1cc(NS(=O)(=O)c2ccc(NC(=S)NC(=O)c3ccc(F)c(F)c3)cc2)nc(OC)n1	5%	-4%	13µM*	-6%
COc1cc(N(C)C)ccc1C=c1c2ccccc2n2c1cc(-c1ccccc1)[n+]2C	-12%	/	?	/
CC(C)CNC(=O)NC(NC(=O)C1CCCCC1)(C(F)(F)F)C(F)(F)F	/	/	-50%	/
N#CCCn1c(-c2ccccc2)cc2ccccc21	/	/	-25%	/
Cc1ccc(SCCNC(=S)NC2CC2)cc1	/	/	-52%	/
Fc1cccc(-c2nn[nH]n2)c1	2%	0%	25µM*	1%
Cn1c(=O)[nH]c(=O)c2c1nc(N1CCN(Cc3ccccc3F)CC1)n2CCCc1ccccc1	/	/	-3%	/
O=C(Oc1ccc(Br)cc1C(=S)N1CCCCC1)c1cc([N+](=O)[O-])cc([N+](=O)[O-])c1	1%	-14%	/	32µM*
COc1ccc(NC(=O)COc2ccccc2Cl)c2cccnc12	/	/	124%	/
CC(=O)OCC1=C(C(=O)O)N2C(=O)C(NC(=O)CCn3nc(C(F)(F)F)c(Br)c3C3CC3)C2SC1 (configuration not stated)	-4%	-20%	35µM*	-13%
CCCNC(=S)NCCN1CCCCC1	-7%	?	0.63µM*	3%
COc1ccc(-c2ccc(CN3C(C)C(=O)N(Cc4cn(CCC5OCCO5)nn4)CCS3(=O)=O)cc2)cn1 (configuration not stated)	-1%	/	?	/
CCc1oc2ccccc2c1C(=O)c1cc(I)c(O)c(I)c1	-4%	/	13µM*	/
COc1ccccc1-c1nnc(SCc2csc(Nc3ccc(C)cc3)n2)o1	/	/	40µM*	/
O=C(CCc1ccccc1)NC1CCCc2ccccc21 (configuration not stated)	-2%	-10%	-16%	-8%
CCOc1cc2c(cc1NC(=O)CCC(=O)c1ccc(C)cc1)OC(C)C2 (configuration not stated)	/	/	4.5µM*	/
CC(=O)Nc1ccc(/C(C)=N/NC(N)=S)cc1	/	/	28µM*	/
Nc1nccnc1C(=O)NCCc1cccc(Cl)c1	/	/	26%	/
O=C(Nc1cccc([N+](=O)[O-])c1)Nc1ccc2c(c1)CCC2	2%	?	-19%	-7%
SMILES	GRP78 ERSR act	BCR signal inh	ALOX12 inh	Apoferritin bind
c1ccc2c(c1)[nH]c1c(N3CCCC3)ncnc12	1%	13%	14%	2%
COc1ccc(-c2nc(C#N)c(N3CCC(Cc4ccccc4)CC3)o2)cc1OC	/	/	0%	/
O=C(O)c1c2c(nc3ccc(S(=O)(=O)N4CCC(C(=O)NCc5ccc(Cl)cc5)CC4)cc13)CCCC2	-7%	2%	25µM*	-4%
O=C1/C(=C/c2ccco2)SC(=S)N1CC1CCCO1 (configuration not stated)	8%	?	?	?
Cc1ccc(-c2ccc(CN3C(C(C)C)C(=O)N(Cc4cn(Cc5ccco5)nn4)CCS3(=O)=O)cc2)cc1 (configuration not stated)	2%	/	45µM*	/
O=C(CCc1ccccc1)N1CC=C(c2c[nH]c3ccccc23)CC1	/	/	53%	/
Cc1ccc(C(=O)NC(=S)Nc2ccc(S(=O)(=O)N(C)c3ccccc3)cc2)cc1	-4%	11%	32µM*	-11%
Cc1c(CC(=O)O)c(=O)oc2cc(OCc3ccccc3Cl)ccc12	/	/	0%	/
CC(C)N1CCN(CCN2CC3(CCN(C(=O)CCN)CC3)OC2=O)CC1	/	/	18µM*	/
COc1ccc(C(NC(=O)/C=C/c2ccco2)c2ccc(OC)c(OC)c2)cc1 (configuration not stated)	-4%	?	45µM*	9%
CC(C)(C)C(NCC(=O)NC(C)(C#N)C1CC1)c1cccs1 (configuration not stated)	/	/	-6%	/
Cc1cccc(NC(=S)NC2CCCCC2)n1	-2%	?	40µM*	-10%

Screening data: PubChem, National Center for Advancing Translational Sciences (NCATS)
